Values joined by “and” are separate entries in the source; they are usually repeats but may differ in a detail not shown here. Equal entries are not always repeated. The panel holds about 83,000 compounds, 20% with a hit somewhere; the sample as a whole holds those more often.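 Cells were grown in 96-well plates and exposed to the test compound at a single concentration for 48 hours; results are reported as percent growth, with values below 10 considered active.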 Active and inactive are the calls of the source.
Assays:
Assay in all cases: NCI-60 one-dose screen, 48 h (100 = growth as untreated, 0 = no growth, -100 = all killed)
Conditions in all cases: 10 µM unless noted
NCI-H23 lung = tested on: NCI-H23 lung
NCI-H226 lung = tested on: NCI-H226 lung
NCI-H322M lung = tested on: NCI-H322M lung
HOP-62 NSCLC = tested on: HOP-62 NSCLC
NCI-H460 lung = tested on: NCI-H460 lung
HOP-92 NSCLC = tested on: HOP-92 NSCLC
NCI-H522 lung = tested on: NCI-H522 lung
A549/ATCC NSCLC = tested on: A549/ATCC NSCLC
786-0 renal = tested on: 786-0 renal
COLO 205 colon = tested on: COLO 205 colon
DU-145 prostate = tested on: DU-145 prostate
K-562 leukemia = tested on: K-562 leukemia
MALME-3M melanoma = tested on: MALME-3M melanoma
MDA-MB-231 breast = tested on: MDA-MB-231 breast
RXF 393 renal = tested on: RXF 393 renal
SF-268 CNS = tested on: SF-268 CNS
SF-295 CNS = tested on: SF-295 CNS
SF-539 CNS = tested on: SF-539 CNS
UACC-257 melanoma = tested on: UACC-257 melanoma
M14 melanoma = tested on: M14 melanoma

Measured: growth

CC(=O)Nc1ccc(OC(C)=O)cc1
9.59% (active) and 105% (inactive): SF-295 CNS
inactive: NCI-H23 lung 12% and 103% | NCI-H322M lung 29.5% and 112% | HOP-92 NSCLC 102% | 786-0 renal 11.4% and 99.9% | MALME-3M melanoma 44.4% and 111% | SF-268 CNS 23.1% and 103% | UACC-257 melanoma 55.4% and 102%
8.26% (active) and 106% (inactive): K-562 leukemia
-31.9% (active) and 105% (inactive): NCI-H522 lung
6.06% (active) and 102% (inactive): A549/ATCC NSCLC
8.93% (active) and 111% (inactive): HOP-62 NSCLC
5.48% (active) and 98.2% (inactive): NCI-H226 lung
-5.2% (active) and 95.3% (inactive): RXF 393 renal
-16.4% (active) and 109% (inactive): DU-145 prostate
-20.3% (active) and 111% (inactive): MDA-MB-231 breast
2.3% (active) and 98.6% (inactive): NCI-H460 lung
0.268% (active) and 103% (inactive): M14 melanoma
2.32% (active) and 95.1% (inactive): SF-539 CNS
-81.3% (active) and 108% (inactive): COLO 205 colon

CCN(CC)C(CC(=O)c1ccccc1)C(=O)c1ccccc1 (stereo not given)
inactive: NCI-H23 lung 102% | NCI-H226 lung 95% | NCI-H322M lung 107% | HOP-62 NSCLC 116% | NCI-H460 lung 106% | HOP-92 NSCLC 93.4% | NCI-H522 lung 71.7% | A549/ATCC NSCLC 102% | 786-0 renal 93.5% | COLO 205 colon 77.8% | DU-145 prostate 99.9% | K-562 leukemia 38.2% | MALME-3M melanoma 104% | MDA-MB-231 breast 110% | RXF 393 renal 115% | SF-268 CNS 98% | SF-295 CNS 103% | SF-539 CNS 101% | UACC-257 melanoma 95.5% | M14 melanoma 105%

CN(C)C(=N)N=C(N)N
inactive: NCI-H23 lung 100% and 120% | NCI-H226 lung 110% and 133% | NCI-H322M lung 107% and 154% | HOP-62 NSCLC 95.5% and 99.5% | NCI-H460 lung 113% and 125% | HOP-92 NSCLC 114% and 122% | NCI-H522 lung 64.1% and 166% | A549/ATCC NSCLC 99.8% and 118% | 786-0 renal 103% and 101% | COLO 205 colon 135% | DU-145 prostate 120% | K-562 leukemia 130% | MALME-3M melanoma 116% and 269% | MDA-MB-231 breast 95.8% and 114% | SF-268 CNS 99.9% and 103% | SF-295 CNS 113% and 178% | SF-539 CNS 98.5% and 109% | M14 melanoma 99.2% and 101%
101% (inactive) and -7.3% (active): RXF 393 renal
108% (inactive) and -0.171% (active): UACC-257 melanoma

COc1cc2c(cc1O)C(=O)CCCC2
inactive: NCI-H23 lung 91.8% | NCI-H226 lung 102% | NCI-H322M lung 102% | HOP-62 NSCLC 91.5% | NCI-H460 lung 103% | HOP-92 NSCLC 82.9% | NCI-H522 lung 70.6% | A549/ATCC NSCLC 110% | 786-0 renal 94.9% | COLO 205 colon 143% | DU-145 prostate 117% | K-562 leukemia 124% | MALME-3M melanoma 108% | MDA-MB-231 breast 108% | RXF 393 renal 105% | SF-268 CNS 90.3% | SF-295 CNS 83.8% | SF-539 CNS 99.6% | UACC-257 melanoma 121% | M14 melanoma 97.2%

Cn1c(-c2ccccc2)cc(=O)cc1-c1ccccc1
inactive: NCI-H23 lung 73.8% | NCI-H226 lung 101% | NCI-H322M lung 97% | HOP-62 NSCLC 98.3% | NCI-H460 lung 37.8% | HOP-92 NSCLC 90.3% | NCI-H522 lung 56.4% | A549/ATCC NSCLC 96.4% | 786-0 renal 106% | COLO 205 colon 96.9% | K-562 leukemia 99.8% | MALME-3M melanoma 122% | MDA-MB-231 breast 88.8% | RXF 393 renal 62% | SF-268 CNS 89.9% | SF-295 CNS 93.7% | SF-539 CNS 111% | UACC-257 melanoma 95.1% | M14 melanoma 97.7%
active: DU-145 prostate 3.58%

COc1ccc(CCO)cc1
inactive: NCI-H23 lung 110% | NCI-H226 lung 92.8% | NCI-H322M lung 99% | HOP-62 NSCLC 96.2% | NCI-H460 lung 108% | HOP-92 NSCLC 86.4% | NCI-H522 lung 88.6% | A549/ATCC NSCLC 92.9% | 786-0 renal 99.3% | COLO 205 colon 96.3% | DU-145 prostate 110% | K-562 leukemia 82.9% | MALME-3M melanoma 92.1% | MDA-MB-231 breast 102% | RXF 393 renal 105% | SF-268 CNS 105% | SF-295 CNS 103% | SF-539 CNS 101% | UACC-257 melanoma 96.4% | M14 melanoma 103%

Cc1onc(-c2c(F)cccc2Cl)c1-c1ncc(-c2ccc(Cl)cc2)o1
inactive: NCI-H23 lung 67% and 42.5% | NCI-H226 lung 76.9% and 58.4% | NCI-H322M lung 104% and 57% | HOP-62 NSCLC 78% and 53.4% | HOP-92 NSCLC 34.2% and 73% | NCI-H522 lung 35.1% | A549/ATCC NSCLC 53.1% and 41.4% | 786-0 renal 73.9% and 31.6% | COLO 205 colon 53.5% and 43.6% | DU-145 prostate 97.2% and 50.2% | K-562 leukemia 27.9% and 21.5% | MALME-3M melanoma 60.2% and 46.6% | MDA-MB-231 breast 54.1% and 46.3% | RXF 393 renal 89.9% and 52.7% | SF-268 CNS 66.2% and 49.8% | SF-295 CNS 43.8% and 42.2% | SF-539 CNS 68% and 36.5% | UACC-257 melanoma 22.5% | M14 melanoma 54.8% and 46.6%
29.6% (inactive) and 3.17% (active): NCI-H460 lung

CC1(C)CC(=O)NC1=O
inactive: NCI-H23 lung 96.5% | NCI-H226 lung 99.6% | NCI-H322M lung 94.2% | HOP-62 NSCLC 101% | NCI-H460 lung 108% | HOP-92 NSCLC 114% | NCI-H522 lung 96.8% | A549/ATCC NSCLC 99.3% | 786-0 renal 97.6% | COLO 205 colon 113% | DU-145 prostate 109% | K-562 leukemia 94.8% | MALME-3M melanoma 102% | MDA-MB-231 breast 106% | RXF 393 renal 97.7% | SF-268 CNS 100% | SF-295 CNS 108% | SF-539 CNS 93.5% | UACC-257 melanoma 101% | M14 melanoma 95%

S=c1nn[nH]n1C1CCCCC1
inactive: NCI-H23 lung 111% | NCI-H226 lung 102% | NCI-H322M lung 102% | HOP-62 NSCLC 126% | NCI-H460 lung 95.7% | HOP-92 NSCLC 93.2% | NCI-H522 lung 117% | A549/ATCC NSCLC 106% | 786-0 renal 99.7% | COLO 205 colon 123% | DU-145 prostate 105% | K-562 leukemia 122% | MALME-3M melanoma 95.8% | MDA-MB-231 breast 116% | RXF 393 renal 148% | SF-268 CNS 105% | SF-295 CNS 97% | SF-539 CNS 106% | UACC-257 melanoma 97.8% | M14 melanoma 100%

COC1C(OC(N)=O)C(O)C(Oc2ccc3c(O)c(NC(=O)c4ccc(O)c(CC=C(C)C)c4)c(=O)oc3c2C)OC1(C)C (stereo not given)
inactive: NCI-H23 lung 104% and 93.7% | NCI-H226 lung 104% and 90.5% | NCI-H322M lung 105% and 102% | HOP-62 NSCLC 101% and 98.5% | NCI-H460 lung 116% and 94.9% | HOP-92 NSCLC 78.6% | NCI-H522 lung 44.3% and 131% | A549/ATCC NSCLC 105% and 103% | 786-0 renal 94.2% and 101% | COLO 205 colon 108% and 104% | DU-145 prostate 106% and 105% | K-562 leukemia 79.4% and 116% | MALME-3M melanoma 121% and 101% | MDA-MB-231 breast 108% and 88.2% | RXF 393 renal 104% and 98.2% | SF-268 CNS 104% and 97.1% | SF-295 CNS 92.7% and 94.9% | SF-539 CNS 98% and 97.1% | UACC-257 melanoma 104% and 101% | M14 melanoma 102% and 99.2%

CCCCCCC(C)CC1=C(O)c2ccccc2C(=O)C1=O (stereo not given)
inactive: NCI-H23 lung 42.2% | NCI-H226 lung 37.3% | NCI-H322M lung 51.7% | HOP-62 NSCLC 59.3% | NCI-H460 lung 14.3% | HOP-92 NSCLC 67% | NCI-H522 lung 56.2% | A549/ATCC NSCLC 36% | 786-0 renal 27.1% | COLO 205 colon 80.2% | DU-145 prostate 45.2% | K-562 leukemia 31.1% | MALME-3M melanoma 54.9% | MDA-MB-231 breast 66.2% | RXF 393 renal 60% | SF-268 CNS 53.2% | SF-295 CNS 35.4% | SF-539 CNS 34% | UACC-257 melanoma 38.2% | M14 melanoma 44.1%

N#CC(=S)Nc1ccc(Cl)c(Cl)c1
inactive: HOP-62 NSCLC 24.3% | A549/ATCC NSCLC 15.6% | 786-0 renal 14.2% | DU-145 prostate 18.6% | K-562 leukemia 16.1% | RXF 393 renal 13% | SF-268 CNS 11% | M14 melanoma 26.1%
active: NCI-H23 lung 3.93% | NCI-H226 lung 9.29% | NCI-H322M lung -3.76% | NCI-H460 lung 9.12% | HOP-92 NSCLC -15.6% | NCI-H522 lung -14% | COLO 205 colon -22% | MALME-3M melanoma -13.4% | MDA-MB-231 breast -4.8% | SF-295 CNS -0.242% | SF-539 CNS 8.61% | UACC-257 melanoma -6.42%
